# Source: PubChem BioAssay
# D1 potentiator – potentiators of human D1 dopamine receptor; P21728; AID 504651; HEK293 TREx D1 cells, calcium flux, dopamine EC20 potentiation; potentiation, % at 10 µM; 360,000 tested, 0.036% active; in the data active means potentiation above about 30%; further: 0% is about no effect
# Target sequence (P21728 whole entry, looked up): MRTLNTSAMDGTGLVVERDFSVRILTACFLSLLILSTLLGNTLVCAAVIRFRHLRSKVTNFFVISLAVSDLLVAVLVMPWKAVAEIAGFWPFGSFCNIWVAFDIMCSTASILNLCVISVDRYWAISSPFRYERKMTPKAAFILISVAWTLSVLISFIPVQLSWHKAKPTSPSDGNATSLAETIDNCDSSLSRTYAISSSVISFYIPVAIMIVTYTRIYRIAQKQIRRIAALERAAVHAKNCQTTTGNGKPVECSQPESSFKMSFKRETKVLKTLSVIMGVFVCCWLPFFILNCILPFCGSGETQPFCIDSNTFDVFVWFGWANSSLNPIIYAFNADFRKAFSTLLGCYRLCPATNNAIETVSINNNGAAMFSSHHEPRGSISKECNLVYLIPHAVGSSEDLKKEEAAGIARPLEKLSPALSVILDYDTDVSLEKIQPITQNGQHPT
# TRHR ag – agonists of human TRH receptor; P34981; TRHR cells, calcium flux fluo-8, FDSS agonist mode; activation, % at 2 µM; 360,000 tested, 0.18% active; AID 493084; further: 0% is about no effect
#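 TRHR-expressing cells, plated overnight in medium with 10% serum, were loaded with fluo-8 calcium dye at room temperature. After a 10 s baseline, library compound was pin-added and calcium release was recorded kinetically (ex 480/em 530) as agonist response.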
# D1 antag – blocks dopamine activation of the human D1 receptor | P21728 | HEK293 TREx D1 cells, calcium flux, dopamine EC80; hits give low values | activity change, negative = inhibition, % at 10 µM | 360,000 tested, 3.2% active | AID 504652; in the data active means activity change below about -30%; further: on the % scale 0 is the no-effect control and ±100 the full control effect
#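 Tetracycline-induced HEK293 Trex D1 cells, force-coupled to calcium, dye-loaded; compounds added and read 180 s, then EC80 dopamine added and calcium flux tracked kinetically another 180 s.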
# TRHR PAM – TRH receptor (human) allosteric enhancement | 360,000 tested, 0.66% active | enhancement, % at 2 µM | TRHR cells, fluo-8 calcium fluorescence, EC20 TRH enhancement | AID 493056 | P34981; in the data active means enhancement above about 30%; further: 0% is about no effect
#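 Enhancer read-out: after compound pinning and an initial kinetic agonist-mode read, an EC20 of TRH (10 nM final) was injected and fluo-8 calcium signal (Ex 480/Em 530) followed at 1 s/cycle for 100 cycles in TRHR-expressing cells.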
# D1 agonist – agonists of human D1 dopamine receptor; HEK293 T-REx D1 cells, calcium flux, agonist mode; activation, % at 2 µM; 360,000 tested, 1% active; further: 0% is about no effect
#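 Inducible HEK293 T-REx D1 cells, force-coupled to calcium signalling, were plated at 4000 cells/well with tetracycline and held overnight at 30 C. After no-wash calcium dye loading, compound-evoked calcium rise over 180 s flagged agonists.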
# * hit, by the source's call; . = not tested or not shown; ! = not active in a repeat. Most compounds without a hit are left out; they make up all but 4.6% or so of the library. Unless noted, no stated cut-off is given here; in the data, active means activation above about 30%; inactive means the rest.
SMILES,D1 potentiator,TRHR ag,D1 antag,TRHR PAM,D1 agonist
O=C(c1ccc2c(c1)N(Cc1ccccc1F)C(=O)c1ccccc1S2(=O)=O)N1CCC(Cc2ccccc2)CC1,0,0,9,4,0
Clc1ccc(OCCCn2cncn2)cc1Cl,-19,0,-28,5,56*
CCN(CC)c1ccc(NC(=S)Nc2ccc(F)cc2)cc1,-9,-1,1,4,8
COc1cc2nc(CN(C)Cc3ccc(Cl)cc3)[nH]c(=O)c2cc1OC,3,1,19,-2,4
CC(C)C(=O)OC/C(O)=C(\C#N)c1nc2ccccc2[nH]1,-6,2,-25,-5,2
O=Cc1ccc(Oc2ccc(F)cc2)nc1,5,0,-4,1,2
Cc1ccc(N2CCN(S(=O)(=O)c3cc(C(=O)Nc4cc(Cl)cc(Cl)c4)ccc3F)CC2C)cc1 (stereo unspecified),1,0,6,1,-3
O=C(Nc1ccccc1NC(=O)c1ccc(F)cc1)c1ccc(F)cc1,-2,0,-36*,-8,3
O=C(NCc1ccccc1Cl)c1cc2ccccc2o1,-3,-2,-33*,9,34*
Cc1ccccc1Nc1c(-c2ccc(N3CCOCC3)cc2)nc2ccccn12,2,0,17,5,-2
COC(=O)c1cc(Nc2nc3ccccc3nc2NS(=O)(=O)c2ccc(C)cc2)ccc1Cl,-4,1,-31*,0,17
CCC1CN(CC(=O)NCc2cccc(Br)c2)c2ccccc2S1 (stereo unspecified),-4,1,-35*,-7,1
Cc1ccc(NC(=O)CCc2ccc(C)o2)c(C)c1,0,-1,30,-3,32*
Cc1cc(C)cc(OCC(=O)OCC(=O)c2cc(C)n(C3CC3)c2C)c1,-7,0,-30*,12,5
COC(=O)c1c(Oc2ccc(Br)cc2)nnc(-c2ccccc2)c1-c1ccccc1,0,2,-1,-6,5
COc1ccc(/C=C(/NC(=O)c2ccccc2)C(=O)N2CCCC2)cc1OC,0,0,24,-6,0
CCOc1ccc(S(=O)(=O)NC2CCCCCC2)cc1,-9,-1,-26,-7,4
Cc1ccc(NC(=O)c2sc3nc(-c4cc5ccccc5oc4=O)[nH]c(=O)c3c2C)c(C)c1,-3,1,-15,-3,8
NC(=O)c1ccc(N2CCN(c3ccccc3F)CC2)c([N+](=O)[O-])c1,0,-1,-19,9,5
CC(=O)c1csc(-c2ccccc2)n1,-9,0,-55*,6,-1
NC(N)=NC(N)=Nc1cccc2ccccc12,1,0,-10,2,1
CCc1ccc(Cc2cnc(NC(=O)c3ccc4c(c3)CC(c3ccccc3)OC4=O)s2)cc1 (stereo unspecified),-2,0,-2,5,3
COc1ccc(NC(=O)c2ccc(-c3ccc(-c4noc(C)n4)cc3C)cc2)cc1N1CCN(C)CC1,-5,0,-57*,1,14
Cc1cc2c(s1)c1cnn(Cc3cc(OC(F)(F)F)ccc3F)c(=O)c1n2C,6,0,-14,-9,3
CC(Nc1ccccc1CO)C(=O)Nc1cccc(Cl)c1Cl (stereo unspecified),-5,0,-61*,23,1
SMILES,D1 potentiator,TRHR ag,D1 antag,TRHR PAM,D1 agonist
COc1ccc(S(=O)(=O)NCC(c2ccco2)S(=O)(=O)c2ccc(C)cc2)cc1C (stereo unspecified),-1,0,.,0,0
COc1ccc(C(=O)NC2CC3CCCC(C2)N3CC(C)C)cc1 (stereo unspecified),-12,1,5,2,4
CCOc1ccc(-c2noc(CSc3nnc(Cc4ccccc4)n3-c3cccc(C)c3)n2)cc1,1,4,-4,5,38*
O=C(O)c1ccc(NS(=O)(=O)c2ccc(Cl)c(Cl)c2)cc1O,-6,0,-31*,-5,2
O=C(O)COc1ccc(-c2nnn(CC(=O)O)n2)cc1,-6,0,-36*,6,0
Cc1ccc(C(=O)CCC(=O)OCC(=O)NNC(=O)c2ccccc2Cl)cc1,-4,-1,-8,32*,1
CCN(CC(=O)NCCc1ccccc1)S(=O)(=O)c1ccc(Br)cc1,-1,1,-37*,0,6
COc1cc(S(=O)(=O)N2CCCCC2)ccc1NC(=O)c1ccccc1Cl,-3,-1,-18,-1,2
CCCCCCc1cc2cc(-c3nnc(-c4cc(OC)c(OC)c(OC)c4)o3)c(=O)oc2cc1O,6,-1,4,-3,0
O=C(CS(=O)(=O)c1c[nH]c2ccccc12)N1CCCc2ccccc21,-3,0,-50*,0,-2
Cc1cccc(NC(=O)CCN2CCCC(C)C2)c1 (stereo unspecified),-9,0,-72*,0,2
COCCNC(=O)CCCn1c(SCC(=O)Nc2cccc(C)c2)nc2c(sc3ccccc32)c1=O,-2,0,0,2,4
NC(=O)c1nsc(C(=O)N(c2ccc3c(c2)OCO3)C(C(=O)NCC2CCCO2)c2ccc(F)cc2)c1N (stereo unspecified),-9,0,-77*,8,-1
CCNC(=S)NNC(=O)c1cc(-c2ccc(OCC)cc2)nc2ccccc12,-6,-1,-33*,-4,8
Cc1cc(C)c(NC(=O)Cn2nnc(C(=O)Nc3ccc(F)cc3F)c2N)c(C)c1,0,3,-68*!,7,3
O=C(COc1ccc(Br)cc1)N1CCN(c2ccccc2)CC1,-3,0,0,-2,0
CCCCc1n[nH]c2c1/C(=N/O)CC(C)(C)C2,-8,0,-8,0,1
CN(C)c1ccc(/C=C(\C#N)C(=O)c2ccccc2)cc1,22,138*,-39*,29,401*
COc1ccc(NC(=O)CNc2cccc(S(=O)(=O)N3CCCCCC3)c2)c([N+](=O)[O-])c1,.,0,-11,-4,17
CSCCC(NS(=O)(=O)c1ccc(C)cc1)C(=O)N1CCN(S(=O)(=O)c2ccc(F)cc2)CC1 (stereo unspecified),5,0,-2,-8,1
CCOC(=O)c1nn(-c2ccc(F)cc2)c(=O)c2c(N)scc12,-4,0,-51*,9,59*
O=C(COC(=O)c1nc(Cl)ccc1Cl)NC1CCCCCC1,-4,0,-31*,1,9
CCN(Cc1nc(-c2cccc(C)c2)no1)S(=O)(=O)c1ccc(C)cc1,2,1,2,-4,11
CC(=O)c1ccc(NC(=O)CSc2nc(-c3cccc(F)c3)nc3c2c(=O)n(C)c(=O)n3C)cc1,-1,1,1,-1,0
Cc1cccc(NC(=O)CSc2nc3ccccc3nc2N2CCCCC2)c1C,-2,-1,-3,2,-1
Cc1[nH]c2ccccc2c1C(=O)C(=O)N1CCN(c2cccc(Cl)c2)CC1,1,1,-38*,3,4
CCC(C)c1ccccc1OCCn1ccnc1 (stereo unspecified),-5,-1,-34*,-5,7
